ERK AVP inh = inhibitors of vasopressin-stimulated ERK signaling pathway. HEK293-V1b, vasopressin-stimulated pERK AlphaScreen. Potency, µM (titrated, usually from 57.5 µM), for inactives: at the highest dose activity, negative = inhibition, actives largely listed as inhibitors. 72,000 tested, 0.99% active; also: nearly all actives have a fitted effect of over 55% in size
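HEK293 cells stably expressing V1b receptor, preincubated 30 min at 37 °C with compound, then stimulated 5 min with 25 nM vasopressin. Phospho-ERK by AlphaScreen SureFire after 5 h RT; normalized to DMSO and vasopressin; AC50 by Hill fit.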
PK Bst = modulators of Bacillus stearothermophilus pyruvate kinase | 51,000 tested, 1.2% active | purified pyruvate kinase, luminescence ATP production; ribose 5-phosphate activator present at AC10 | Potency, µM; in the data active = potency below about 11 µM; inconclusive = mostly about 12 µM to 25 µM;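 the screen sought inhibitors and activators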;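 also: scaled between full activation by ribose 5 phosphate and full inhibition by luteolin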
FLuc inh = blocks Photinus pyralis firefly luciferase activity; AID 411; purified firefly luciferase, luminescence, 8 min; Potency, µM (series often up to 57.1 µM), without a hit: top-dose activity change, negative = inhibition, actives largely listed as inhibitors; 72,000 tested, 2.2% active; also: nearly all actives have a fitted effect of over 40% in size
Target sequence (P08659 whole entry, looked up): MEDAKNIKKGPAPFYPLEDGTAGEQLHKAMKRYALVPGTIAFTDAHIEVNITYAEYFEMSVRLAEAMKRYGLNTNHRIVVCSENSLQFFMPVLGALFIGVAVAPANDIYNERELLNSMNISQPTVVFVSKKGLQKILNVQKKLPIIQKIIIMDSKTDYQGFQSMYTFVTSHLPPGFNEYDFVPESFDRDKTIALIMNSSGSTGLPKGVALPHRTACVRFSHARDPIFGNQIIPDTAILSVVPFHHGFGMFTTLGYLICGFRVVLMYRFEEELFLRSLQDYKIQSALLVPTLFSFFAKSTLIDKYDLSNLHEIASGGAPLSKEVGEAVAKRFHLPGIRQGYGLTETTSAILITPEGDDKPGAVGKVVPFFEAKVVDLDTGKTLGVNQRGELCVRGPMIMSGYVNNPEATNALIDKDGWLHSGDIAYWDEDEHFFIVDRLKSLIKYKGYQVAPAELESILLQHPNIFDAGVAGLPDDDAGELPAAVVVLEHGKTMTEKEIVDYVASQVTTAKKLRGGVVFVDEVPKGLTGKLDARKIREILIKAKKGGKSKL
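Substrate buffer containing 10 uM ATP (pH 7.2 imidazole, Mg2+, KCl, detergent, BSA) is dispensed, compound pinned in, then luciferase/luciferin detector mix added. After 8 min at ambient temperature, light output is measured.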
ALOX15 inhib = inhibitors of human 15-lipoxygenase (ALOX15); P16050; purified 15hLO-1, xylenol orange hydroperoxide absorbance; Potency, µM (top dose mostly 57.1 µM), inactives show at the top dose activity change, negative = inhibition, actives largely listed as inhibitors; 74,000 tested, 1.4% active; also: nearly all actives have a fitted effect of over 55% in size
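Inhibition is scored from a chromogenic endpoint. After 15 min enzyme-compound contact, arachidonic acid (50 uM final) reacts 6 min with 40 nM 15hLO-1 at room temperature, then Fe-XO reagent is added for 30 min and absorbance ratio recorded.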
HSD17B inh = inhibitors of human HSD17B10 dehydrogenase. recombinant HSD17B10, NADH fluorescence kinetic. Q99714. Potency, µM (series often up to 57.1 µM), for the others: top-dose activity change, negative = inhibition, most hits filed as inhibitors. AID 893. 75,000 tested, 7.6% active;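 also: the protocol describes HADH2 (HSD17B10) and not the HSD17B4 of the title; nearly all actives have a fitted effect of over 70% in size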
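Enzyme plus compound, 15 min room temperature; substrate mix added (NAD+ 1 mM, beta-hydroxybutyryl-CoA 90 uM final); plates read kinetically for NADH fluorescence. HADH2 was His-tagged, E. coli-derived, 20 nM.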
HADH2 inhib = blocks human hydroxyacyl-CoA dehydrogenase type II | Q99714 | recombinant HADH2, NADH fluorescence, beta-hydroxybutyryl-CoA | Potency, µM (doses to about 57.1 µM), for the others: at the highest dose activity change, negative = inhibition, actives largely listed as inhibitors | 73,000 tested, 3.4% active | AID 886; also: nearly all actives have a fitted effect of over 60% in size
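E. coli-expressed His-tagged HADH2 tested at 20 nM in alkaline Tris buffer (pH 9.0); oxidation of 90 uM beta-hydroxybutyryl-CoA with 1 mM NAD+ tracked fluorimetrically for 4 min.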
* marks the source's active call; other numbers are inactive results; [ ] = another dose, or the depositor's remark. Sampled rows, rich in hits. Any-hit rate of the full collection: about 11%. Unless noted, calls follow the shape of the dose curve; as a rule, active = well fitted curve in the direction sought with a large enough effect; inconclusive = small, poorly fitted or top-dose-only effect, or another doubt; inactive = no such curve, though single readings can be large; an effect the other way counts as inactive or inconclusive. Unless noted, % is scaled to controls: 0 for no effect and ±100 for the full control effect; potency is read from the fitted curve at half-maximal effect.

Results for COc1ccccc1-c1cc(Nc2ccc(F)cc2)ncn1 ?
ERK AVP inh: -29%; FLuc inh: 1%[2.29 µM]; ALOX15 inhib: inconclusive; HSD17B inh: inconclusive; HADH2 inhib: 9%

Results for COc1ccc(C(=O)[C@H]2[C@H]3[C@@H](C(=O)[C@@H]4OC[C@H]3O4)[C@H]3C=Cc4ccccc4N32)c(OC)c1 ?
FLuc inh: -10%[11.4 µM]; HADH2 inhib: -29%

What do the screens show for `CCn1nnc(NC(=O)c2ccc(-c3ccc(Cl)cc3)o2)n1`?
ERK AVP inh: 15%; PK Bst: 6.5*; FLuc inh: -18%; ALOX15 inhib: -15%; HSD17B inh: 20µM*; HADH2 inhib: 13%

Results for Cc1cc(O)c(NC(=O)c2ccc(Br)o2)cc1C ?
ERK AVP inh: -13%; FLuc inh: inconclusive; ALOX15 inhib: -21%[11.4 µM]; HSD17B inh: 14%; HADH2 inhib: -7%[11.4 µM]

What do the screens show for `CN(CCO)c1ncnc2nc[nH]c12`?
FLuc inh: -5%; ALOX15 inhib: -6%; HSD17B inh: 32µM*; HADH2 inhib: 13µM*

Results for O=C(c1cccc(F)c1)N1CCC2(CC1)CN(c1ccc(-c3ccccc3)cc1)C2 ?
ERK AVP inh: inconclusive; FLuc inh: 0%[11.4 µM]; ALOX15 inhib: -9%; HSD17B inh: inconclusive; HADH2 inhib: -1%

How did O=C(Nc1ccncc1)c1cccc(F)c1 do in these assays?
ERK AVP inh: -25%; FLuc inh: 1%; ALOX15 inhib: -6%; HSD17B inh: 4%; HADH2 inhib: 11%

What do the screens show for `Cc1onc(-c2c(F)cccc2Cl)c1C(=O)N[C@H]1C(=O)N2[C@H]1SC(C)(C)[C@H]2C(=O)O`?
ERK AVP inh: -11%[25.7 µM]; FLuc inh: 1%[25.5 µM]; ALOX15 inhib: 8%[25.6 µM]; HSD17B inh: 2%[25.6 µM]; HADH2 inhib: 6%[25.6 µM]

How did Cc1cc(C)c(C)c(S(=O)(=O)Nc2ccccc2C(=O)NCCCn2ccnc2)c1C do in these assays?
ERK AVP inh: 0%; PK Bst: inconclusive; FLuc inh: 2%; ALOX15 inhib: 33%; HSD17B inh: 25µM*; HADH2 inhib: inconclusive

Results for C[C@](N)(Cc1ccc(O)c(O)c1)C(=O)O ?
ERK AVP inh: -24%; FLuc inh: -4%; ALOX15 inhib: inconclusive; HSD17B inh: -17%; HADH2 inhib: 0.13µM*

What do the screens show for `O=C(CCCOc1ccc(Cl)cc1Cl)N1CCN(c2ccccn2)CC1`?
ERK AVP inh: 40µM*; PK Bst: >57; FLuc inh: 0%; ALOX15 inhib: -16%; HSD17B inh: inconclusive; HADH2 inhib: -1%

How did Cc1cc(OCC(=O)N2CCCC2)ccc1Cl do in these assays?
ERK AVP inh: -4%; FLuc inh: -2%; ALOX15 inhib: 3%[11.4 µM]; HSD17B inh: 4%; HADH2 inhib: 20%[11.4 µM]

Results for Cn1nnc(NC(=O)c2ccc(C(C)(C)C)cc2)n1 ?
ERK AVP inh: -10%; PK Bst: inconclusive; FLuc inh: 10µM*; ALOX15 inhib: 2%; HSD17B inh: 6%; HADH2 inhib: -6%

Results for Cc1ccc(C)c2[nH]c(=O)c(C(c3nnnn3Cc3ccco3)N3CCc4ccccc4C3)cc12 (stereo not given) ?
ERK AVP inh: 18%; PK Bst: >57; FLuc inh: -8%; ALOX15 inhib: inconclusive; HSD17B inh: 25µM*; HADH2 inhib: -4%

How did CCOC(=O)c1c(C)oc2ccc(O)c(CN3CCCCC3)c12 do in these assays?
ERK AVP inh: -24%; PK Bst: >57; FLuc inh: -3%; ALOX15 inhib: 1%; HSD17B inh: -6%; HADH2 inhib: 0%

What do the screens show for `CC(C)(C)[Si](C)(C)c1c2c(nc3ccc(OCc4ccccc4)cc13)-c1cccc(=O)n1C2`?
ERK AVP inh: 26%; HSD17B inh: 32µM*; HADH2 inhib: -14%

What do the screens show for `Cc1noc(C)c1-c1nccc(NCc2ccccc2)n1`?
ERK AVP inh: -8%; FLuc inh: 0%[2.29 µM]; ALOX15 inhib: 16µM*; HSD17B inh: inconclusive; HADH2 inhib: 16µM*

What do the screens show for `O=C1CCCc2c1[nH]c1ccc(CN3CCCCC3)cc21`?
ERK AVP inh: -5%; FLuc inh: -1%; ALOX15 inhib: -13%; HSD17B inh: 32µM*; HADH2 inhib: inconclusive

What do the screens show for `Cc1cccc(CNc2cc(-c3ccc(C(=O)N(C)C)cc3)ncn2)c1`?
ERK AVP inh: -11%; FLuc inh: -1%[2.29 µM]; ALOX15 inhib: -21%; HSD17B inh: 32µM*; HADH2 inhib: -50%

What do the screens show for `CCOCC(=O)Nc1ccc(-c2cn3cccnc3n2)cc1`?
ERK AVP inh: 15%; PK Bst: >57; FLuc inh: -6%; ALOX15 inhib: 7%; HSD17B inh: 3.2µM*; HADH2 inhib: inactive

How did O=[N+]([O-])/C=C\c1cc2ccccc2[nH]1 do in these assays?
ERK AVP inh: 31%[11.5 µM]; FLuc inh: 0%[11.4 µM]; ALOX15 inhib: -7%[11.4 µM]; HSD17B inh: -1%[11.4 µM]; HADH2 inhib: -9%[11.4 µM]

Results for COc1cccc(N=Cc2ccc(O)cc2O)c1 ?
ERK AVP inh: -8%; FLuc inh: -2%; ALOX15 inhib: -18%; HSD17B inh: -8%; HADH2 inhib: inconclusive

How did Cn1nnnc1Sc1ncnc2scc(-c3ccccc3)c12 do in these assays?
ERK AVP inh: -9%; PK Bst: >57; FLuc inh: 1%; ALOX15 inhib: -15%; HSD17B inh: inconclusive; HADH2 inhib: inconclusive

Results for CC(=O)O[C@]12CC[N@+]3(C)CCCC[C@@H]3[C-]1Nc1ccccc12 ?
ERK AVP inh: -5%[11.5 µM]; FLuc inh: 3%[11.4 µM]; ALOX15 inhib: 3%[11.4 µM]; HSD17B inh: 6%[11.4 µM]; HADH2 inhib: 13%[11.4 µM]

How did COC(=O)c1ccc(Cc2ccc(C(=O)OC)o2)o1 do in these assays?
ERK AVP inh: 4%; PK Bst: >57; FLuc inh: 2%; ALOX15 inhib: 23%; HSD17B inh: 13%; HADH2 inhib: 0%

How did Cc1nn(Cc2ccccc2)c(C)c1NC(=O)c1cc2nc(-c3ccco3)cc(C(F)(F)F)n2n1 do in these assays?
ERK AVP inh: inconclusive; PK Bst: >57; FLuc inh: -3%; ALOX15 inhib: -12%; HSD17B inh: 25µM*; HADH2 inhib: -8%

What do the screens show for `O=C(O)c1ccccc1-c1ccccc1C(=O)Nc1ccc2c(c1)Cc1ccccc1-2`?
ERK AVP inh: 1%[11.5 µM]; FLuc inh: 7%[11.4 µM]; ALOX15 inhib: 3%[11.4 µM]; HSD17B inh: 4%[11.4 µM]; HADH2 inhib: -6%[11.4 µM]

What do the screens show for `Cc1c(C(=O)OCc2ccccc2)[nH]c2c1C(=O)CC(c1ccco1)C2` (stereo not given)?
ERK AVP inh: -7%; FLuc inh: -8%; ALOX15 inhib: -16%; HSD17B inh: inconclusive; HADH2 inhib: inconclusive

Source: PubChem (National Center for Advancing Translational Sciences (NCATS))
